Among the data in PubChem BioAssay AID602250 (The Scripps Research Institute Molecular Screening Center, 2012) are inhibition values, retold here.

The campaign covered roughly 360,000 compounds. About 2,200 (0.61%) were called active. The list comes from a sample in which actives are over-represented; it also holds similar structures and randomly drawn compounds. Values without a mark were called inactive.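 The calls were made as follows: active = inhibition above a per-plate cutoff, the plate's mean sample inhibition plus 3 SD (cut at about 24% in these data); inactive = the rest.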

Usually inhibition stands for the drop in the measured response relative to a control, in per cent.

A short description of this assay: nonselective inhibitors of ATP calcium response in CHO-K1, primary screen, counter-screen for M1 antagonist project, cell-based, Fluo-8 calcium fluorescence, full deck, 1536-well (AID 602250).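 Also: 0% = DMSO plus EC80 ATP and 100% = DMSO alone without ATP.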 As to conditions: CHO-K1 parental, ATP-induced calcium, Fluo-8 fluorescence; at 3 µM; active compounds read high. For orientation: Counterscreens check selectivity or assay interference.
For `COc1ccc(C(=O)NC2CCCc3c2cnn3-c2cccc(C)c2C)c(OC)n1` (centres undefined), the inhibition is 19.6%.

For `O=C(NC1(C(F)(F)F)N=C2SCCN2C1=O)c1ccco1` (centres undefined), the inhibition is 23.7% (active).

As to `CC(C)OCCCNC(=O)c1ccc(C2SCC(=O)N2Cc2ccco2)cc1` (centres undefined), the inhibition is -4.67%.

As for `O=C(CSc1nnnn1-c1ccc2c(c1)CCC2)Nc1ccc2c(c1)OCCO2`, the inhibition was 16.9%.

For `O=C(C1CCCN(S(=O)(=O)c2ccccc2)C1)N1CCN(c2ccc(F)cc2)CC1` (centres undefined), the inhibition was -2.45%.

Take `O=C(O)CCCCCCCCc1cn(CN2C(=O)c3ccccc3C2=O)nn1`: the inhibition is 12.6%.

On to `O=C(COc1ccccc1)N1CCN=C1SCc1cccc(F)c1`, for which the inhibition is -5.27%.

Turning to `Cc1ccc(Cn2nnc3c(=O)[nH]c(C4CCN(S(=O)(=O)/C=C/c5ccccc5)CC4)nc32)cc1`, the inhibition was -19.1%.

For `O=C(CSc1nnc2ccc(-c3ccncc3)nn12)N1CCCCC1`, the inhibition is -8.71%.

`Cc1cc(NCc2ccco2)n2c(nc3ccccc32)c1C#N`: the inhibition was -0.52%.

Turning to `Cc1cc(=O)oc2c(C)c(OCC(=O)NCCN3CCOCC3)ccc12`, the inhibition is -7.03%.

Regarding `Cc1cc(C)n(CC(=O)Nc2ccc([N+](=O)[O-])cc2)n1`, the inhibition was -4.31%.

Regarding `O=C(Nc1cccc(Cl)c1)OCc1ccccn1`, the inhibition was 25.6% (active).

`O=c1[nH]c(CSc2ccccc2)nc2c1oc1ccccc12`: the inhibition is -8.98%.

As for `Cn1c(=O)c2c(SCC(=O)N3CCOCC3)nc(C3CC3)nc2n(C)c1=O`, the inhibition was -6.78%.

As for `Cc1nc(CN(C)C(=O)CC2C(=O)NCCN2Cc2ccc(F)cc2)cs1` (centres undefined), the inhibition is -6.22%.

On to `Cc1nc(SCC(=O)NC2CCCC2)[nH]c(=O)c1C`, for which the inhibition is -8.77%.

As to `CCOC(=O)C1(C)CCCN(C(=O)c2cccc(Cl)c2)C1` (centres undefined), the inhibition was -16.1%.

Consider `CC(C)n1cnc2c(NCc3ccccc3)cc(OCC3CCN(C)CC3)cc21`, for which the inhibition was -18.6%.

On to `O=C(NCCCO)c1cc2c([nH]c3ccccc32)c(-c2ccc(F)cc2)n1`, for which the inhibition is -6.07%.

With `O[C@H]1C[C@H](c2ccc(Cl)cc2)N(Cc2cccs2)C[C@@H]1n1cc(C2CC2)nn1`, the inhibition is -27.1%.

For `Cc1c(NC(=O)CSCc2ccccc2)cccc1C(=O)O`, the inhibition is -4.2%.

Consider `O=C(Nn1cc(C(=O)N2CCN(c3ccccc3F)CC2)c2ccccc2c1=O)c1cnccn1`, for which the inhibition is -2.09%.

As to `COc1ccccc1Cc1c(-c2ccc(Cl)cc2)nc2c3ccccc3ccn12`, the inhibition was -20.1%.

On to `NC(=O)c1ncn([C@@H]2O[C@H](CN=C3NS(=O)(=O)c4ccccc43)[C@@H](O)[C@H]2O)n1`, for which the inhibition is -7.18%.

Consider `CC1(C(=O)NCc2ccc3c(c2)OCO3)CCN1CCc1ccccc1` (centres undefined), for which the inhibition was -8.04%.

Turning to `COc1cc(S(=O)(=O)N2CCOCC2)ccc1NC(=O)COc1ccc(N(C)S(=O)(=O)c2ccc(C)cc2)cc1`, the inhibition was -12%.

On to `Cc1ccc(NC(=O)c2sccc2C)cc1[N+](=O)[O-]`, for which the inhibition is -7.01%.

Regarding `Cc1cccc(CSc2nnc(C)c(=O)n2N)c1`, the inhibition was -7.07%.

As to `COc1ccccc1OCC(=O)OCc1cc(-c2ccco2)on1`, the inhibition was -11.2%.

With `O=C(Nc1ccc2c(c1)OCCO2)C1c2ccccc2OCC(=O)N1Cc1ccccn1` (centres undefined), the inhibition is -12.5%.

Take `COc1ccccc1C(=O)Nc1cccc(C(=O)N2CCOCC2)c1`: the inhibition is -9.07%.

With `CS(=O)(=O)N1CCc2cc(C(=O)Nc3ccccc3Br)ccc21`, the inhibition was 25.4% (active).

For the compound `COc1ccc(-c2nn(C)c(=O)c3ccccc23)cc1NC(=O)COc1ccccc1`, the inhibition is 23.8% (active).

`CCC(C)NC(=O)Cn1nc(C(F)(F)F)c2c1CCC2` (centres undefined): the inhibition is -24.7%.

For the compound `CCCCC(=O)NNC(=S)NC(=O)C(c1ccccc1)c1ccccc1`, the inhibition was 61.1% (active).

As for `CCCCN1C(=O)C(=O)N(CC(=O)Nc2cccc(C(C)=O)c2)C1=O`, the inhibition is 10.5%.

With `CC1=C(C(=O)N(C)C)CC(CC(=O)NCCN2CCOCC2)C(=O)N1Cc1ccccc1` (centres undefined), the inhibition is -3.35%.

Consider `Nc1ccc2nn(-c3ccc(Cl)cc3)nc2c1`, for which the inhibition was -10.4%.

As for `CN(C(=O)CN1C(=O)NC(C)(CCc2ccccc2)C1=O)c1ccccc1` (centres undefined), the inhibition is -3.27%.

In the case of `Cc1c(Cl)cccc1NC(=O)NCc1ccc(C)n1C`, the inhibition is 3.33%.

In the case of `CCNC(=O)c1cc2c(c(-c3cccc(-c4cncnc4)c3)n1)[C@H](CCO)N(C(C)=O)C2`, the inhibition is -11.6%.

For the compound `CC(C)(C)n1nnnc1C(c1ccc2ncccc2c1)N1CCSCC1` (centres undefined), the inhibition is -9.5%.

As to `CCSC1=C(C#N)C(=O)n2c1cc1c2CCCC1`, the inhibition is -1.55%.

As for `CN(C)S(=O)(=O)c1ccc(C(=O)NCCN=C2NS(=O)(=O)c3ccccc32)cc1`, the inhibition was -3.13%.

Turning to `CCCSc1ncccc1C(=O)O`, the inhibition was -2.1%.

For `CC1=C(C(=O)NC2CC(C)(C)Cc3c2cnn3-c2ccc(C)cc2)OCCO1` (centres undefined), the inhibition was -1.6%.

On to `COc1ccc(C)cc1NC(=O)CN1c2cccc3cccc(c23)S1(=O)=O`, for which the inhibition was -7.85%.

Consider `CC(=O)c1cccc(OCc2cc(C(=O)NC(C)Cc3cccnc3)no2)c1` (centres undefined), for which the inhibition was -0.09%.

Consider `C=CCO/N=C(\C)c1c(O)c(C)c(-c2ccccc2)n(-c2ccccc2)c1=O`, for which the inhibition was 28% (active).

Regarding `O=C(Nc1ccccc1)c1ccc2nsnc2c1`, the inhibition is 29.9% (active).

As to `CCOc1ccccc1N1C(=O)CC(Sc2nccc(C)n2)C1=O` (centres undefined), the inhibition is -15.2%.

In the case of `COc1ccc(OCc2cc(C(=O)N3CCCC3)no2)c2ccccc12`, the inhibition is -10.3%.

On to `CC1CCCN(CC(O)COc2ccc3c(c2)OCO3)C1` (centres undefined), for which the inhibition was -7.13%.

With `O=C(COC(=O)CCCSc1nc2ccccc2[nH]1)Nc1ccc(Oc2ccccc2)cc1`, the inhibition was 0.31%.

For `Cc1nn(-c2ccc(F)cc2)c(Cl)c1/C=C(/CCC(=O)O)c1nc2ccccc2s1`, the inhibition is -3.61%.

Consider `Cc1cc(NC(=O)Cn2nc(C(F)(F)F)c3c2CCCC3)no1`, for which the inhibition was -9.16%.

As for `OCCc1ccc(NCCc2ccco2)cc1`, the inhibition is 29.2% (active).

`COc1ccc(S(=O)(=O)Nc2ccc3oc(C)c(C(C)=O)c3c2)cc1`: the inhibition is 9.32%.

As for `COc1ccc(Cl)cc1NC(=O)Cn1nc(-c2ccc(C)cc2)n(C)c1=S`, the inhibition was -1.73%.

Take `O=C(c1cc(COc2c(F)cccc2F)on1)N1CCSCC1`: the inhibition was -8.58%.

Regarding `CCc1ccc(/C=N/NC(=O)c2ccc(OC3CCCC3)cc2)s1`, the inhibition is 3.77%.

With `Cc1ccccc1-c1nc(C#N)c(NCc2ccco2)o1`, the inhibition was 28.1% (active).

For `CC(NC(=O)CNC(=O)Cc1cccc2ccccc12)c1ccc(S(N)(=O)=O)cc1` (centres undefined), the inhibition is 4.92%.

With `CN(Cc1cccnc1)C(=O)c1cc(COc2ccc3ncccc3c2)on1`, the inhibition was 37.4% (active).

As to `c1ccc(CCN2CN=C(Nc3nc4ccccc4o3)NC2)cc1`, the inhibition was -10.1%.

With `CCOc1ccc(C2NC(=S)NC3=C2CCc2ccccc23)cc1` (centres undefined), the inhibition was 4.36%.

Consider `Cc1ccc(N(CCC(=O)O)S(=O)(=O)c2cccc(C(F)(F)F)c2)cc1`, for which the inhibition was 3.61%.

On to `CS(=O)(=O)c1ccccc1C(=O)Nc1ccc2sccc2c1`, for which the inhibition was -10.2%.

In the case of `COc1ccc(NC(=O)/C(C#N)=C\c2cc(OC)c(OCc3ccc(C(=O)O)cc3)cc2Br)cc1`, the inhibition is 24.8% (active).

`CCOC(=O)C1=CC[C@@H](c2ccccc2)N(S(=O)(=O)c2ccc(C)cc2)[C@H]1c1ccc(CC)cc1`: the inhibition was 11.1%.

For `CC(=O)C1=CCC(c2ccccc2)N(S(=O)(=O)c2ccc(C)cc2)C1` (centres undefined), the inhibition is -16.2%.

For `CC(=O)c1cccc(S(=O)(=O)N2CCC(n3nnc4cc(F)ccc43)CC2)c1`, the inhibition was -5.37%.

Consider `Cc1cccc(CSc2nc3c(c(=O)n2C)SCC3)c1`, for which the inhibition is 27.6% (active).

On to `Nc1cccc(S(=O)(=O)Nc2ccc(SC(F)F)cc2)c1`, for which the inhibition is 12.1%.

As to `CC(=O)N1CCCc2cc(S(=O)(=O)N3CCCC(C(=O)N4CCN(c5cccc(Cl)c5)CC4)C3)ccc21` (centres undefined), the inhibition was 30.4% (active).

On to `COc1ccc(Cl)cc1NC(=O)CN(C)C(=O)CCCc1c[nH]c2ccccc12`, for which the inhibition is 2.49%.

For the compound `COc1ccc(OC)c(C2C3=C(N=c4s/c(=C\c5cccc(O)c5)c(=O)n42)c2ccccc2CC3)c1` (centres undefined), the inhibition is -5.43%.

As for `CC(=O)Nc1ccc(N2C(=O)CC(Sc3nccc(C)n3)C2=O)cc1` (centres undefined), the inhibition is 23.8% (active).

As to `CCOC(=O)C(Cc1ccc(N)cc1)N1C(=O)c2ccccc2C1=O` (centres undefined), the inhibition was 25.2% (active).

In the case of `CCCCC(=O)NCc1ccc(F)cc1`, the inhibition is -1.22%.

For `COc1ccc(-c2cc(C(=O)N(C)CC(=O)Nc3ccccc3Cl)c3ccccc3n2)cc1OC`, the inhibition is 7.04%.

In the case of `CC(C)(C)n1nc2c(c1NC(=O)c1cc3ccccc3o1)CSC2`, the inhibition is -14.9%.

Turning to `O=C1c2cccc3c([N+](=O)[O-])ccc(c23)C(=O)N1CC1CCCO1` (centres undefined), the inhibition is 24.2% (active).

Regarding `Cc1ccc(NC(=O)Nc2ccc3oc(C)nc3c2)cc1`, the inhibition is -8.85%.

For `C=CCSc1nsc(NC(=O)Nc2cccc(C(C)=O)c2)n1`, the inhibition was 24.7% (active).

As to `CCCN(CCc1ccccc1)C1CCc2c(O)cccc2C1` (centres undefined), the inhibition was 27.5% (active).

Regarding `CCSc1nc(O)c(C(c2cccc(OC)c2)c2c(O)nc(SCC)[nH]c2=O)c(=O)[nH]1`, the inhibition is -3.25%.

`COc1ccc(C(C#N)Nc2ccccc2C)cc1` (centres undefined): the inhibition is -8.31%.

On to `O=C1NC(=O)C2C1C(c1ccc([N+](=O)[O-])cc1)=NN2Cc1ccccc1` (centres undefined), for which the inhibition is -6.56%.

For `CCCN(CC1COc2ccccc2O1)C(=S)Nc1ccc(C)cc1` (centres undefined), the inhibition is -5.53%.

Take `O=C(NCCCc1ccccc1)c1cc(COc2c(F)cccc2F)on1`: the inhibition is -16.9%.

`CCS(=O)(=O)c1ccc(C(=O)NC)c(Cl)c1Cl`: the inhibition was -11.1%.

In the case of `Cn1c(NCc2cccnc2)nc2cc(-c3ccc(F)cc3)sc2c1=O`, the inhibition is -2.34%.
